ChEMBL document CHEMBL1961873, “Compounds: GSK PKIS; Assays: Nanosyn kinase panel” (2012)

Assays:
[1] = biological target: Dual specificity protein kinase CLK3 (Homo sapiens) (UniProt P49761); settings: at 1 µM;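 also: each value is the mean inhibition of CLK3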
[2] = biological target: Dual specificity tyrosine-phosphorylation-regulated kinase 1A (Homo sapiens) (UniProt Q13627); settings: at 0.1 µM
[3] = biological target: Dual specificity tyrosine-phosphorylation-regulated kinase 1A (Homo sapiens) (UniProt Q13627); settings: at 1 µM
[4] = biological target: Dual specificity tyrosine-phosphorylation-regulated kinase 1B (Homo sapiens) (UniProt Q9Y463); settings: at 0.1 µM
[5] = biological target: Dual specificity tyrosine-phosphorylation-regulated kinase 1B (Homo sapiens) (UniProt Q9Y463); settings: at 1 µM
[6] = biological target: T1, Dual specificity tyrosine-phosphorylation-regulated kinase 2 (Homo sapiens) (UniProt Q92630); settings: at 0.1 µM
T1 sequence (whole entry): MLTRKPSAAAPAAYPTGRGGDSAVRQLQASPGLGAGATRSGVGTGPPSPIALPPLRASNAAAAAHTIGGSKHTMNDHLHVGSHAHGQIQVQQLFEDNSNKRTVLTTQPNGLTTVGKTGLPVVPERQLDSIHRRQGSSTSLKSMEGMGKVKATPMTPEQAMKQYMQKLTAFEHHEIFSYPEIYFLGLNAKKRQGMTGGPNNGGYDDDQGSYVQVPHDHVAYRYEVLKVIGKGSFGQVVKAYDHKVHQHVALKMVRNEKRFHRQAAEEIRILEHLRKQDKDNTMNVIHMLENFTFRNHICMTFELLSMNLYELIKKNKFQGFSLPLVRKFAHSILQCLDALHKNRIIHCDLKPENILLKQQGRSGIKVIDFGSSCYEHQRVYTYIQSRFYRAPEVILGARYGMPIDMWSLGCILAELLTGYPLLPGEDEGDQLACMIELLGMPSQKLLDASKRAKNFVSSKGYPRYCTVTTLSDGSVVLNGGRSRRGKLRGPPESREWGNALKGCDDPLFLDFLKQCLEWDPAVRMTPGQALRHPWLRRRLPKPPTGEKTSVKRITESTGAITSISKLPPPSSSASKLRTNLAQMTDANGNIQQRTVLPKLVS

[7] = biological target: T1, Dual specificity tyrosine-phosphorylation-regulated kinase 2 (Homo sapiens); settings: at 1 µM
[8] = biological target: Glycogen synthase kinase-3 alpha (Homo sapiens) (UniProt P49840); settings: at 0.1 µM
[9] = biological target: Glycogen synthase kinase-3 alpha (Homo sapiens) (UniProt P49840); settings: at 1 µM
[10] = biological target: Glycogen synthase kinase-3 beta (Homo sapiens) (UniProt P49841); settings: at 0.1 µM
[11] = biological target: Glycogen synthase kinase-3 beta (Homo sapiens) (UniProt P49841); settings: at 1 µM
[12] = biological target: Homeodomain-interacting protein kinase 1 (Homo sapiens) (UniProt Q86Z02); settings: at 0.1 µM
[13] = biological target: Homeodomain-interacting protein kinase 1 (Homo sapiens) (UniProt Q86Z02); settings: at 1 µM
[14] = biological target: T2, Homeodomain-interacting protein kinase 4 (Homo sapiens) (UniProt Q8NE63); settings: at 0.1 µM
T2 sequence (whole entry): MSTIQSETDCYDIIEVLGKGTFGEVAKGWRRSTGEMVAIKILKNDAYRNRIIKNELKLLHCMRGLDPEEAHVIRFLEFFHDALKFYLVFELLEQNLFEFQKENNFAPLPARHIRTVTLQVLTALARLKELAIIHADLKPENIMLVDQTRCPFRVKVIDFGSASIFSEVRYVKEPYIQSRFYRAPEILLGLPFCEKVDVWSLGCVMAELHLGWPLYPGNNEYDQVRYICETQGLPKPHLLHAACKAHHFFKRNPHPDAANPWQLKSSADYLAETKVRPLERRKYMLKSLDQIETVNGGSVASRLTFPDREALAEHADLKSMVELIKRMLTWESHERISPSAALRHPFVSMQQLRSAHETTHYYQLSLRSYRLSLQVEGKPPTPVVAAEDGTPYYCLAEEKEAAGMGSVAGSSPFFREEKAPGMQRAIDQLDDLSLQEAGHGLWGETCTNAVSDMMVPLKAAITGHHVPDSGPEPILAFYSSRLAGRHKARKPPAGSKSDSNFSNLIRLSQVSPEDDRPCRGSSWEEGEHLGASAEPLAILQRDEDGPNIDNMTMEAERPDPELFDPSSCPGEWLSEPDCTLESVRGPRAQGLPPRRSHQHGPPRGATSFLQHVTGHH

[15] = biological target: T2, Homeodomain-interacting protein kinase 4 (Homo sapiens); settings: at 1 µM
[16] = biological target: Mitogen-activated protein kinase 9 (Homo sapiens) (UniProt P45984); settings: at 0.1 µM
[17] = biological target: Mitogen-activated protein kinase 9 (Homo sapiens) (UniProt P45984); settings: at 1 µM
[18] = biological target: Mitogen-activated protein kinase 1 (Homo sapiens) (UniProt P28482); settings: at 0.1 µM
[19] = biological target: Mitogen-activated protein kinase 1 (Homo sapiens) (UniProt P28482); settings: at 1 µM
[20] = biological target: Mitogen-activated protein kinase 3 (Homo sapiens) (UniProt P27361); settings: at 0.1 µM;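 also: each value is a mean inhibition figure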
Mitogen-activated protein kinase 3 (Homo sapiens), sequence (P27361 whole entry): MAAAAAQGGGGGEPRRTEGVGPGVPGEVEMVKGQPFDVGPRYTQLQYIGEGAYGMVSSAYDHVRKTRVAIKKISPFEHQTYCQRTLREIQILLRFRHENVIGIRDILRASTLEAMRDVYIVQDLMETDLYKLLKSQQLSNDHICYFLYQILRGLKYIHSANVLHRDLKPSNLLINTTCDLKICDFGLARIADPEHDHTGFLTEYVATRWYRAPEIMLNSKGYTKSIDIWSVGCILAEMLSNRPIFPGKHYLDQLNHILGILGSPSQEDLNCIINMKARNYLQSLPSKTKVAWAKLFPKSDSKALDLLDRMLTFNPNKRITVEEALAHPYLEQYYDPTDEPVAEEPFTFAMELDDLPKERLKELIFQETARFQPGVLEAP

Dual specificity protein kinase CLK3 (Homo sapiens), sequence (P49761 whole entry, looked up): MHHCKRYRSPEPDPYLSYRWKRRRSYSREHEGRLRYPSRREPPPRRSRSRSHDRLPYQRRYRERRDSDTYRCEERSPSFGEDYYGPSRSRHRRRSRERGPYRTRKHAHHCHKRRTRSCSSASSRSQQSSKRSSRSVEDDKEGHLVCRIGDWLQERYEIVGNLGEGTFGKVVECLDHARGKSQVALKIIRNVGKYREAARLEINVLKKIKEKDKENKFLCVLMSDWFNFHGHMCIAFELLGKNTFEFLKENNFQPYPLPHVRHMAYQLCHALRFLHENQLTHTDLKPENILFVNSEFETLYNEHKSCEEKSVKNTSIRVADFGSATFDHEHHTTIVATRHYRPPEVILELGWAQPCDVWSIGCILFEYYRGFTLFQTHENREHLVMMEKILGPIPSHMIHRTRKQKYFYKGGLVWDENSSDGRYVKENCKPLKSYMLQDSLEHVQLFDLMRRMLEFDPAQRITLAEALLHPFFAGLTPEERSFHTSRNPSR
Glycogen synthase kinase-3 beta (Homo sapiens), sequence (P49841 whole entry, looked up): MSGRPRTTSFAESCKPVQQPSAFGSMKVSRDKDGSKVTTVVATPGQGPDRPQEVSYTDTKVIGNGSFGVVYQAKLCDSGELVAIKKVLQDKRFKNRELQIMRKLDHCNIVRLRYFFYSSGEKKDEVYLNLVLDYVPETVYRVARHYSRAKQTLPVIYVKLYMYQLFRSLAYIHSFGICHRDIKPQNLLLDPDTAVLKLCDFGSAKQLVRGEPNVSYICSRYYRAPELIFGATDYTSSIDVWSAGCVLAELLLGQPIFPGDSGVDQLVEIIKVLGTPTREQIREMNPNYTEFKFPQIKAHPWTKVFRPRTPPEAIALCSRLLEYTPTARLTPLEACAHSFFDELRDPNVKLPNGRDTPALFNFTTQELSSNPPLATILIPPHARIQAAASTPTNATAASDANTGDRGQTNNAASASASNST
Mitogen-activated protein kinase 1 (Homo sapiens), sequence (P28482 whole entry): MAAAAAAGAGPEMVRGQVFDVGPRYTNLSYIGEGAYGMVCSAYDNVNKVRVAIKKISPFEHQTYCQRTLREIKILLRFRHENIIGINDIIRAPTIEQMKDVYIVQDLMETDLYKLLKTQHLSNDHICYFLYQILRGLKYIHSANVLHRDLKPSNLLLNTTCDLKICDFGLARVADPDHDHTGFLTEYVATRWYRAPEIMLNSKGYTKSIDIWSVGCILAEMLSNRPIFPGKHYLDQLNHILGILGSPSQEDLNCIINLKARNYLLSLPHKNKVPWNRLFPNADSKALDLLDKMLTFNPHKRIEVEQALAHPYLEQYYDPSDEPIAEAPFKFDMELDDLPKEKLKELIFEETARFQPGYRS
Mitogen-activated protein kinase 9 (Homo sapiens), sequence (P45984 whole entry, looked up): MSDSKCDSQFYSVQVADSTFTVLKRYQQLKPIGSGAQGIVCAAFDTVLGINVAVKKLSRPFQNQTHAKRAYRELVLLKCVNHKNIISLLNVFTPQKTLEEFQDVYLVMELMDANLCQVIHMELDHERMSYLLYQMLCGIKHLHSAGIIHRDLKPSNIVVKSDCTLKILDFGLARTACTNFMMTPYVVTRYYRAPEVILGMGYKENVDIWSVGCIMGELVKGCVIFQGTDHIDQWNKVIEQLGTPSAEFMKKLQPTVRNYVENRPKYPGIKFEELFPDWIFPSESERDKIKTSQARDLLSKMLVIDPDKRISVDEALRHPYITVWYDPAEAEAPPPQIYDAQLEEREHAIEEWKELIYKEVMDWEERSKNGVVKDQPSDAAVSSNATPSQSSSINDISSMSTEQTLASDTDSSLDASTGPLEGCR
Glycogen synthase kinase-3 alpha (Homo sapiens), sequence (P49840 2-483 limits assumed): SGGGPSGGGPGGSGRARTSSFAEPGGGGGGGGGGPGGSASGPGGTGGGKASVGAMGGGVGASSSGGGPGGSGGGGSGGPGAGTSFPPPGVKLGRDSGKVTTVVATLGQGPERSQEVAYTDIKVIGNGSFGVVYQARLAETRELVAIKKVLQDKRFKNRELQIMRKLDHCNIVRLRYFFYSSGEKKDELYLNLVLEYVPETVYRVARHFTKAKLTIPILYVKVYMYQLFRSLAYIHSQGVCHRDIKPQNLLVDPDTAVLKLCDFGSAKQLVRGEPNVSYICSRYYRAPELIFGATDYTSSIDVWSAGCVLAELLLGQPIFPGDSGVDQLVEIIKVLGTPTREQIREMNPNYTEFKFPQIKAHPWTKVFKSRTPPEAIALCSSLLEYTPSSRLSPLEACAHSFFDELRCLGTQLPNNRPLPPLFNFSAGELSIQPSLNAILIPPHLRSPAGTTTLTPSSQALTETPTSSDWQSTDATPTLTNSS
Dual specificity tyrosine-phosphorylation-regulated kinase 1B (Homo sapiens), sequence (Q9Y463 whole entry, looked up): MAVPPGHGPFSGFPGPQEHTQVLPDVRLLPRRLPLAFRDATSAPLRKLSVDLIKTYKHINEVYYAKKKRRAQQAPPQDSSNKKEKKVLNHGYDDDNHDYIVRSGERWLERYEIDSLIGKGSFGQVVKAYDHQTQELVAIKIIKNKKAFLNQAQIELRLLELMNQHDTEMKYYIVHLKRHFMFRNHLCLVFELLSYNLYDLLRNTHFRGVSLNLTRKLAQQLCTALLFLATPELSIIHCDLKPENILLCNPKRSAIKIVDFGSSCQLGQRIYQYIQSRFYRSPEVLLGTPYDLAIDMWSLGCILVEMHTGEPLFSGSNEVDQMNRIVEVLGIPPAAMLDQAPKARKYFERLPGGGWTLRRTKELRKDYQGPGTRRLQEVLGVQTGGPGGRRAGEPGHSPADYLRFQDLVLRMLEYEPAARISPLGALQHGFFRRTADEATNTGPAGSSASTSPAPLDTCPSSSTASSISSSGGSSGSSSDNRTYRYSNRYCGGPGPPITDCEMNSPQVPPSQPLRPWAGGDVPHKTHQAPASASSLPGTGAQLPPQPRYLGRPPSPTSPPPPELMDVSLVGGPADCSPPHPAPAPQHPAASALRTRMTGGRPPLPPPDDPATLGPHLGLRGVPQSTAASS
Homeodomain-interacting protein kinase 1 (Homo sapiens), sequence (Q86Z02 whole entry, looked up): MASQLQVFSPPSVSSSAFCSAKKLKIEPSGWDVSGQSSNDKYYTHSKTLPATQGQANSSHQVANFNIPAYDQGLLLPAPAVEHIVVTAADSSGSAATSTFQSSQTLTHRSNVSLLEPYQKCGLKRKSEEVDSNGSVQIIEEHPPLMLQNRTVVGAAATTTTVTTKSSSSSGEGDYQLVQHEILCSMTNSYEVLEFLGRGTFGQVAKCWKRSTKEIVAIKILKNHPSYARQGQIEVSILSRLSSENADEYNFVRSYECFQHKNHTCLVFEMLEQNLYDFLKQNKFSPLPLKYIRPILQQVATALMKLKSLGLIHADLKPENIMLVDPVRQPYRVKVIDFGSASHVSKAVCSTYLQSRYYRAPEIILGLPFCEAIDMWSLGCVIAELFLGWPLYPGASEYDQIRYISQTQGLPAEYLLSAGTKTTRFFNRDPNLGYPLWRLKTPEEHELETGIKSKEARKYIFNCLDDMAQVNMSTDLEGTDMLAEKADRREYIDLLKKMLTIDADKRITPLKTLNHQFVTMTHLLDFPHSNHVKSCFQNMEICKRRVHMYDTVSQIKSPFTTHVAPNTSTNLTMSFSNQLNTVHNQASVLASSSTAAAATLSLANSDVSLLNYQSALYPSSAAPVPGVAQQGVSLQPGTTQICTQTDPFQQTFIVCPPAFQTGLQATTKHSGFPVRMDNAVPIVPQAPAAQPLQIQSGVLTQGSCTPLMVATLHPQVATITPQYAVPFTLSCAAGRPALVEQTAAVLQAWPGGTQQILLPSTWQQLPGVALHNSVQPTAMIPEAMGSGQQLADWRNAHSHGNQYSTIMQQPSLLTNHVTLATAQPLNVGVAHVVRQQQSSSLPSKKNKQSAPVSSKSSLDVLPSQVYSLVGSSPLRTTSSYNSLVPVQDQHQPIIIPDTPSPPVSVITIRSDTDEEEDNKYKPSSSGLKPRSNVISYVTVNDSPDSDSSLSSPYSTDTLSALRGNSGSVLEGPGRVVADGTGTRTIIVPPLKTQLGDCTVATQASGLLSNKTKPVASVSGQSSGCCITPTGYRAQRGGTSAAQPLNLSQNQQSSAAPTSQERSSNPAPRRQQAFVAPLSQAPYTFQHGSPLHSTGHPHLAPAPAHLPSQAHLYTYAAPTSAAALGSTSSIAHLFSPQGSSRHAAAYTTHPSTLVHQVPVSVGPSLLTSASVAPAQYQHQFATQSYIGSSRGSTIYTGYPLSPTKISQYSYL

SMILES | inhibition [1] | inhibition [2] | inhibition [3] | inhibition [4] | inhibition [5] | inhibition [6] | inhibition [7] | inhibition [8] | inhibition [9] | inhibition [10] | inhibition [11] | inhibition [12] | inhibition [13] | inhibition [14] | inhibition [15] | inhibition [16] | inhibition [17] | inhibition [18] | inhibition [19] | inhibition [20]
CCn1c(-c2nonc2N)nc2c(C#CC(C)(C)O)nc(OC[C@H](N)c3ccccc3)cc21 | 0.92% | 1.72% | 2.24% | 0.98% | 2.57% | 3.62% | 4.79% | 36.8% | 73.6% | 30% | 71.2% | -1.18% | 12.3% | 3.08% | 6.13% | 7.43% | 9.81% | 2.37% | 5.04% | 3.72%
COc1cccc(-c2c[nH]c3c(N/N=C/c4ccncc4)ncnc23)c1 | 14% | 16.1% | 58.5% | 11.3% | 50.5% | 11.7% | 57.8% | 78.9% | 83.5% | 76.6% | 83.5% | 5.99% | 41.7% | 10.1% | 43.2% | 2.08% | 8.51% | 1.55% | 5.09% | 1.78%
c1ccc(COc2ccc(Nc3ncnc4ccc(-c5ccco5)cc34)cc2)cc1 | -0.29% | -1.32% | 3.87% | -0.39% | 0.34% | 0.31% | -1.53% | 1.11% | 1.51% | 0.28% | 2.25% | -3.03% | -3.68% | 0.31% | 1.89% | 1.39% | 1.07% | 2.65% | -3.36% | 0.95%
CS(=O)(=O)CCNCc1coc(-c2ccc3ncnc(Nc4ccc(OCc5ccccc5)cc4)c3c2)c1 | 0.66% | 1.48% | 2.33% | -0.25% | 1.83% | 3.02% | 4.76% | 2.99% | 4.78% | 2.21% | 6.33% | -1.59% | 2.97% | 0.96% | 8.92% | 1.82% | 2.72% | 2.46% | 3.11% | 3.44%
CNC(=O)c1cccc(C#Cc2cncnc2Nc2ccc(OCc3cccc(F)c3)c(Cl)c2)c1 | -0.52% | -0.33% | 1.36% | 0.13% | 1% | 0.97% | 1.82% | 1.09% | 3.8% | 0.4% | 6.56% | 1.69% | 4.07% | 1.01% | 4.65% | -2.46% | 1.25% | 1.53% | 0.6% | 2.46%
c1ccc(-c2nc3n(c2-c2ccc4c(c2)OCO4)CCC3)nc1 | 1.02% | 1.52% | 6.32% | 1.24% | 5.19% | 1.61% | 1.95% | 1.93% | 5.52% | 2.03% | 6.89% | 0.04% | 0.44% | -0.4% | -0.33% | 1.36% | 1.96% | -0.55% | 0.62% | 0.29%
COc1ccc2c(-c3ccnc(Nc4cccc(OC(F)(F)F)c4)n3)cnn2n1 | 52.8% | 16% | 60.8% | 32.6% | 77.2% | 4.32% | 16% | 28.1% | 81.1% | 21.2% | 73.2% | 84.8% | 91.7% | 51.3% | 83% | 1.35% | 11.4% | 2.96% | 7.52% | 5.36%
Fc1cccc(COc2ccc(Nc3ncnc4sc(-c5ccco5)cc34)cc2Cl)c1 | 0.86% | 3.24% | 4.83% | -1.92% | 0.72% | 3.21% | 0.35% | 3.67% | 6.09% | 2.77% | 4.97% | -0.44% | 5.88% | 2.99% | 5.88% | 1.05% | 0.94% | 5.22% | 5.78% | 2.39%
CCn1c(-c2nonc2N)nc2ccccc21 | 2.22% | 1.62% | 14.6% | 1.02% | 7.36% | 2.66% | 5.28% | 3.32% | 24% | 3.21% | 17.4% | 1.47% | 4.99% | 1.45% | 4.14% | 3.53% | 2.53% | 1.93% | 3.93% | 3.48%
COC(=O)c1sc(-n2cnc3cc(OC)c(OC)cc32)cc1OCc1ccccc1C(F)(F)F | 0.53% | 1.62% | 3.44% | -1.47% | -1.98% | 3.48% | 4.12% | 1.51% | 4.48% | -0.28% | 3.49% | -2.18% | -0.46% | -0.74% | 1.47% | 3.59% | 6.58% | 4.72% | 5.29% | 3.25%
CCOc1ccc2c(-c3ccnc(Nc4cccc(C(F)(F)F)c4)n3)cnn2n1 | 6.13% | -0.46% | 6.48% | 1.37% | 21% | 1.79% | 0.78% | 12.1% | 46.1% | 5.68% | 33.6% | 21.8% | 70% | 10.3% | 46.2% | 1.84% | 1.35% | 3.23% | 3.31% | 2.89%
COC(=O)Nc1nc2ccc(S(=O)(=O)c3ccc(NC(=O)Nc4cc(C(F)(F)F)ccc4F)cc3)cc2[nH]1 | 0.84% | 1.81% | 3.41% | 0.89% | 0.66% | 2.74% | 3.12% | 2.8% | 7.37% | 0.8% | 7.61% | -0.95% | 0.3% | -0.96% | 1.06% | 3.14% | 3.4% | 1.4% | 2.17% | 3%
O=C(O[C@H]1CN[C@H](C#Cc2cc3ncnc(Nc4ccc(Cc5ccccc5)cc4)c3s2)C1)N1CCOCC1 | 0.23% | 1.9% | -0.14% | 1.3% | 2.47% | 2.26% | 0.33% | 2.45% | 3.62% | 0.78% | 2.73% | -2.13% | 0.97% | 0.04% | -1.93% | -0.66% | -0.45% | 3.25% | 3.25% | 2.66%
